# In PubChem BioAssay:
# “And” between values parts separate entries of the source, which are not always exact repeats. Equal values may be shown once. Records with an inconclusive call do not appear. The source made the active and inactive calls.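 How the source made its calls, unless noted: active means compounds whose cell count with miR-34 switched on is under 0.7 times the count with it off; inactive means the rest.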
# Experiments:
# [1] = sensitizers of A549 cells to miR-34 induction, primary screen, imaging, A549 dox-inducible miR-34, nuclei and caspase counts (AID 1347080); conditions: A549 miR-34 inducible, Hoechst nuclei count, 48 h
# [2] = viability rescue of complex I mutant cybrids, primary screen, cell-based, galactose medium, ATP luminescence (AID 1645843;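 active means z-score of at least 1.8 in each of two replicates, scored against plate mean and spread of sample wells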;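 further: positive z means more ATP and so rescue of galactose-driven cybrid death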); conditions: complex I mutant cybrid cells, 72 h, stronger effect = higher value
# [3] = molecular target: ATP-dependent translocase ABCB1 (Homo sapiens) (UniProt P08183); assay: MDR1 (ABCB1) efflux transporter inhibition, cell-based (AID 377; in the data active means fluorescence slope change above about 50%); conditions: MDR1-expressing cells, fluorescent substrate accumulation slope; stronger effect = higher value; concentration not given here
# [4] = hESC survival regulators, cell-based (AID 493140; call rule not given here;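 further: cells exposed to compounds for four days before counting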); conditions: human embryonic stem cell survival screen; stronger effect = higher value
# [5] = liver-stage malaria parasite growth inhibition, primary screen, cell-based, HepG2, luciferase luminescence, HepG2 viability (AID 624349; in the data active means parasite load remaining mostly below about 12%, no sharp cut-off; inactive means mostly above about 10%;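 further: 100% = mean of DMSO negative control wells on the same plate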); conditions: P. berghei liver stage in HepG2, luciferase luminescence, concentration not given here; parasite load remaining: stronger effect = lower value; viability: measured here: HepG2 viability without parasites
# [6] = circadian clock period modulators, cell-based, LOPAC library, luminescence reporter (AID 2774; call rule not given here;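 further: values are relative to mean of DMSO wells on each plate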); conditions: circadian reporter cells, at 7 µM, actives lie on both sides
# [7] = test system: Hepatitis C virus NS3 helicase; assay: HCV NS3 helicase inhibitors, primary screen, biochemical, fluorescence polarization, LOPAC1280 library (AID 687035; in the data active means inhibition above about 37%); conditions: Purified HCV NS3 helicase, Cy5-dT15 ssDNA binding fluorescence polarization; stronger effect = higher value; concentration not given here
# [8] = Cy5 fluorescence quenching or enhancement artefacts, artefact control for HCV NS3 helicase inhibitor project, biochemical, LOPAC1280 (AID 687037; call rule not given here); conditions: Cy5-DNA-NS3h complex fluorescence interference counterscreen
# [9] = Cy5 fluorescence interference with SSB-bound oligo, artefact control for HCV NS3 helicase inhibitor project, biochemical, NIH Clinical Collection, E. coli SSB (AID 743268; call rule not given here)
# [10] = test system: Hepatitis C virus NS3 helicase; assay: HCV NS3 helicase inhibitors, primary screen, biochemical, fluorescence polarization, NIH Clinical Collection (AID 743270; call rule not given here); conditions: NS3 helicase binding to Cy5-dT15 DNA, stronger effect = higher value, concentration not given here
# [11] = molecular target: Single-stranded DNA-binding protein (Escherichia coli (strain K12)) (UniProt P0AGE0); assay: E. coli SSB displacement from DNA, counter-screen for HCV NS3 helicase inhibitor project, biochemical, fluorescence polarization, NIH Clinical Collection (AID 743271; in the data active means inhibition above about 28%); conditions: stronger effect = higher value, concentration not given here
# [12] = fluorescence interference in NS3h assay format, artefact control for HCV NS3 helicase inhibitor project, biochemical, NIH Clinical Collection (AID 743272; call rule not given here;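 further: HCV NS3 helicase with a Cy5 labelled single stranded DNA probe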); conditions: fluorescence interference counterscreen, stronger effect = lower value
# [13] = measured here: relative caspase fold change +Dox/-Dox
# [14] = measured here: total cells with miR-34 induction, stronger effect = lower value
# [15] = measured here: total cells without miR-34 induction
# [16] = stronger effect = lower value, cell number ratio, induced over uninduced
# Chain of ATP-dependent translocase ABCB1 (Homo sapiens) (P08183 whole entry, looked up): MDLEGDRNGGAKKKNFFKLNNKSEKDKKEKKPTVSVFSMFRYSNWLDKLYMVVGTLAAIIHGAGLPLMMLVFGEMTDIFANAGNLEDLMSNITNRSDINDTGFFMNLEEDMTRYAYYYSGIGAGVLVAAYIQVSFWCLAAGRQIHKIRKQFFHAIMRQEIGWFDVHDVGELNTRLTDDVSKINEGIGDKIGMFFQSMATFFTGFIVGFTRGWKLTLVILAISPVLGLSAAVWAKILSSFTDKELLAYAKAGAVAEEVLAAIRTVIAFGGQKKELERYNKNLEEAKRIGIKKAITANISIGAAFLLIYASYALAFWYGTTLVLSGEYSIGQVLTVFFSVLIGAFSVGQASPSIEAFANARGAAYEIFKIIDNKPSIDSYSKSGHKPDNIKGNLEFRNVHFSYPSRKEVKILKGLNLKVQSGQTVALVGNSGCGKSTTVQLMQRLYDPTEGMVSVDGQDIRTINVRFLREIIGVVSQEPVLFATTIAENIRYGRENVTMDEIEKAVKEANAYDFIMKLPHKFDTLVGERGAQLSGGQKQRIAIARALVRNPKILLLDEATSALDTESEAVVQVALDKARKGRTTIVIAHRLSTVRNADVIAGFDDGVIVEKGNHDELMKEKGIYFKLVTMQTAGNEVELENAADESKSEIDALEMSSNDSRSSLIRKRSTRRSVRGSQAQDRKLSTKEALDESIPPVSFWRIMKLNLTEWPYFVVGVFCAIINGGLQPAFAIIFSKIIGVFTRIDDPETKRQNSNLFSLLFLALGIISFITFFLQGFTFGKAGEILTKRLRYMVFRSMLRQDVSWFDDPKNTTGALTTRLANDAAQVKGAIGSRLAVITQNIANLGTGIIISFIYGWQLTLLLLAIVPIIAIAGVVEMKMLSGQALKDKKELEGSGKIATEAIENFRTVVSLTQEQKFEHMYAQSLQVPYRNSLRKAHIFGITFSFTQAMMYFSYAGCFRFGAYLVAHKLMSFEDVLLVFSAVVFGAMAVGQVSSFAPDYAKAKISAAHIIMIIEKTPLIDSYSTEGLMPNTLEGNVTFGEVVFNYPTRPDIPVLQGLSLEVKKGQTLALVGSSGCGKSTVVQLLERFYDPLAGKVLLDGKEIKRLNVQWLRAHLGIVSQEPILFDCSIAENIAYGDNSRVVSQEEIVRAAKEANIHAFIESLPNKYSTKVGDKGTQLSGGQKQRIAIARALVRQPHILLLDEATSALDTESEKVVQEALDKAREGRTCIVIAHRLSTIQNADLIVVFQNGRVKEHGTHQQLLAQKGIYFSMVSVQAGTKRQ
compound,measurement,setting,value
CN1CC[C@@]23CCCCC2C1Cc1ccc(O)cc13 (stereo not given in full),fold change,[1]; stronger effect = lower value,0.886 (inactive)
same,fold change,[1]; [13],1.9
same,cell count,[1]; [14],9070
same,cell count,[1]; [15],10200
same,z-score,[2],0.545 (inactive)
O=C1C=C2C=C[C@@H]3CC2(O1)[C@H]1CCCCN31,fluorescence slope change,[3],28.7% (inactive)
same,survival,[4],2.33 (inactive)
same,parasite load remaining,[5],0.53% (active)
same,viability,[5],98.2%
same,fold change,[1]; stronger effect = lower value,0.999 (inactive)
same,fold change,[1]; [13],0.949
same,cell count,[1]; [14],2810
same,cell count,[1]; [15],2810
OC[C@H]1O[C@@H](n2cnc3cc(Cl)c(Cl)cc32)C(O)[C@H]1O (stereo not given in full),survival,[4],56.1 (inactive)
same,fold change,[1]; stronger effect = lower value,0.916 (inactive)
same,fold change,[1]; [13],0.917
same,cell count,[1]; [14],1540
same,cell count,[1]; [15],1680
CCC1C=CC=CCC(C)C(O)C(C)C(=O)C(C)C(O)C(C)C(=O)C(C)C(O)C(C)C=CC(=O)OC2C(C)C(CC1)O[C@@]1(CCC(C)C(CC(C)O)O1)C2C (stereo not given in full),fold change,[1]; [16],1.03 (inactive)
same,fold change,[1]; [13],1.64
same,cell count,[1]; [14],7130
same,cell count,[1]; [15],6920
same,z-score,[2],-0.03 (inactive)
C[C@]12CCC(O)CC1=CCC1C2CC[C@]2(C)C(=O)CCC12 (stereo not given in full),fold change,[1]; stronger effect = lower value,1.16 (inactive)
same,fold change,[1]; [13],1.21
same,cell count,[1]; [14],7950
same,cell count,[1]; [15],6860
same,z-score,[2],-0.11 (inactive)
C/C=C1/C[N+]2(C)CCC34C(=C(C=O)[C@H]1C[C@@H]32)Nc1ccccc14 (stereo not given in full),fluorescence slope change,[3],21.2% (inactive)
same,survival,[4],3.83 (inactive)
same,parasite load remaining,[5],95% (inactive)
same,viability,[5],101%
same,fold change,[1]; stronger effect = lower value,0.931 (inactive)
same,fold change,[1]; [13],1.21
same,cell count,[1]; [14],8700
same,cell count,[1]; [15],9340
CN1C2CCCC1CC(=O)C2,survival,[4],10.2 (inactive)
same,parasite load remaining,[5],169% (inactive) and 77.1% (inactive)
same,viability,[5],110% and 77.5%
same,fold change,[1]; [16],0.891 (inactive)
same,fold change,[1]; [13],1.28
same,cell count,[1]; [14],9180
same,cell count,[1]; [15],10300
CC(C)(O)[C@@H]1[C@H]2OC(=O)[C@@H]1[C@]1(O)C[C@H]3O[C@]34C(=O)O[C@H]2[C@]14C (tested in a mixture with another compound),period change,[6],-0.105 h (inactive)
same,parasite load remaining,[5],96.3% (inactive)
same,viability,[5],67.1%
same,inhibition,[7],-5% (inactive)
same,fluorescence ratio (interference),[8],1 (inactive)
same,fluorescence ratio,[9],1 (inactive)
same,inhibition,[10],0.4% (inactive)
same,inhibition,[11],-0.1% (inactive)
same,fluorescence ratio,[12],0.9 (inactive)
same,fold change,[1]; stronger effect = lower value,1.06 (inactive)
same,fold change,[1]; [13],1.05
same,cell count,[1]; [14],11200
same,cell count,[1]; [15],10500
same,z-score,[2],0.54 (inactive)
COc1ccc2[nH]c3c(c2c1)CCN=C3C,fluorescence slope change,[3],83.4% (active)
same,survival,[4],10.2 (inactive)
same,parasite load remaining,[5],105% (inactive) and 62.3% (inactive)
same,viability,[5],98.5% and 75.1%
same,fold change,[1]; stronger effect = lower value,0.83 (inactive)
same,fold change,[1]; [13],1.33
same,cell count,[1]; [14],7960
same,cell count,[1]; [15],9590
C[C@]12Cc3cn[nH]c3CC1CCC1C2CC[C@@]2(C)C1CC[C@]2(C)O (stereo not given in full),fold change,[1]; stronger effect = lower value,0.922 (inactive)
same,fold change,[1]; [13],1.42
same,cell count,[1]; [14],8110
same,cell count,[1]; [15],8800
same,z-score,[2],-0.42 (inactive)
CC[C@H]1CN2CCC1C[C@H]2[C@H](O)c1ccnc2ccc(OC)cc12 (stereo not given in full),survival,[4],6.08 (inactive)
same,parasite load remaining,[5],83.6% (inactive) and 51.6% (inactive)
same,viability,[5],106% and 80.9%
same,fold change,[1]; [16],0.867 (inactive)
same,fold change,[1]; [13],1.17
same,cell count,[1]; [14],8140
same,cell count,[1]; [15],9390
NC(CCCCCP(=O)(O)O)C(=O)O (stereo not given),period change,[6],-0.03 h (inactive)
same,inhibition,[7],-1% (inactive)
same,fluorescence ratio (interference),[8],1 (inactive)
same,fold change,[1]; stronger effect = lower value,1.02 (inactive)
same,fold change,[1]; [13],2.45
same,cell count,[1]; [14],10400
same,cell count,[1]; [15],10200
same,z-score,[2],0.42 (inactive)
CC(C)(O)C1C2OC(=O)C1[C@]1(O)CC3O[C@]34C(=O)OC2[C@]14C (stereo not given in full) (tested in a mixture with another compound),fold change,[1]; stronger effect = lower value,0.954 (inactive)
same,fold change,[1]; [13],1.55
same,cell count,[1]; [14],9380
same,cell count,[1]; [15],9830
same,z-score,[2],0.86 (inactive)
CNCC(O)c1ccc(O)c(OC)c1 (stereo not given),fluorescence slope change,[3],189% (active)
same,survival,[4],30.2 (inactive)
same,parasite load remaining,[5],40.2% (inactive) and 98.3% (inactive)
same,viability,[5],47.9% and 90.3%
same,fold change,[1]; [16],0.905 (inactive)
same,fold change,[1]; [13],1.46
same,cell count,[1]; [14],8830
same,cell count,[1]; [15],9760
C=C(C)CN1CC[C@]23c4c5ccc(O)c4OC2c2[nH]c4ccccc4c2C[C@@]3(O)C1C5 (stereo not given in full),fold change,[1]; stronger effect = lower value,0.245 (active)
same,fold change,[1]; [13],1.96
same,cell count,[1]; [14],761
same,cell count,[1]; [15],3110
same,z-score,[2],-1.44 (inactive)
C[C@]12CCC(=O)C=C1CCC1C2CC[C@@]2(C)C1CC[C@]2(C)O (stereo not given in full),fold change,[1]; stronger effect = lower value,1.16 (inactive)
same,fold change,[1]; [13],0.795
same,cell count,[1]; [14],2670
same,cell count,[1]; [15],2300
same,z-score,[2],-1.03 (inactive)
CCCCC/C=C\C/C=C\C/C=C\C/C=C\CCCC(=O)NCCc1ccc(O)c(O)c1,survival,[4],69.6 (inactive)
same,fold change,[1]; [16],0.953 (inactive)
same,fold change,[1]; [13],1.09
same,cell count,[1]; [14],5250
same,cell count,[1]; [15],5510
CN1C(CC(O)c2ccccc2)CCCC1CC(O)c1ccccc1 (stereo not given),survival,[4],5.42 (inactive)
same,parasite load remaining,[5],93.7% (inactive) and 75.5% (inactive)
same,viability,[5],96.2% and 77.8%
same,fold change,[1]; stronger effect = lower value,0.827 (inactive)
same,fold change,[1]; [13],1.06
same,cell count,[1]; [14],8680
same,cell count,[1]; [15],10500
